Assay results from PubChem BioAssay (NCATS).
A number with no mark means an inactive call. Inconclusive results are not listed. Entries that show only a call come without a potency. Activity calls are given as the source filed them. Calls come from the whole dose curve; as a rule, active = well fitted curve in the direction sought with a large enough effect; inconclusive = small, poorly fitted or top-dose-only effect, or another doubt; inactive = no such curve, though single readings can be large; an effect the other way counts as inactive or inconclusive.

What was measured:
[1] = biological target: Phosphoglycerate kinase, glycosomal (Trypanosoma brucei brucei) (UniProt P07378); test: qHTS Validation Assay to Find Inhibitors of Phosphoglycerate Kinase (AID 504547)
Procedure, shortened: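 Substrate/PGK mix plus compound; reaction started with GAPDH (100nM final) to form 1,3-BPG; 60 min RT; Kinase-Glo Plus 10 min; luminescence. TEA 100mM pH 7.6, MgCl2 5mM, Tween-20 0.01%.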

[2] = biological target: phosphoglycerate mutase (Leishmania major) (UniProt Q4Q090); test: qHTS Validation Assay to Find Inhibitors of Phosphoglycerate Mutase (AID 504548); note: series mostly up to about 58 µM
Procedure, shortened: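 Lm PGAM 1.25nM final; 100 mM TEA pH 7.6, 5 mM MgCl2, 0.01% Tween-20; 45 min RT; Kinase-GloPlus, 10 min; end-point luminescence. Enzyme-free wells as negative controls.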

[3] = biological target: Ubiquitin carboxyl-terminal hydrolase 1 (Homo sapiens) (UniProt O94782); test: Inhibitors of USP1/UAF1: Pilot qHTS (AID 504865); note: nearly all actives have a fitted effect of over 35% in size; note: potency is the fitted concentration of half-maximal effect
Procedure, shortened: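 Kinetic fluorescence assay: 1nM USP1/UAF1, 15 min compound preincubation, then 150nM Ub-Rho; 480/540 nm.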

[4] = qHTS for Inhibitors of ATXN expression: Validation of Cytotoxic Assay (AID 588349); note: potency is the fitted concentration of half-maximal effect
Procedure, shortened: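 HEK293 cells treated with titrated compound for 72 hr at 37 degrees C; viability read as intracellular ATP by CellTiter Glo luminescence.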

[5] = qHTS for Inhibitors of ATXN expression: Validation (AID 588378); note: series mostly up to about 57 µM; nearly all actives have a fitted effect of over 75% in size
Procedure, shortened: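 Validation of ATXN2 expression inhibitors uses a cell-based luciferase fusion reporter in HEK293 cells, with 24 h compound exposure and paired viability (fluorescence) and reporter (luminescence) end-point reads.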

[6] = biological target: DNA dC->dU-editing enzyme APOBEC-3G (Homo sapiens) (UniProt Q9HC16); test: qHTS for inhibitors of Vif-A3G interactions: Validation (AID 588379)
Procedure, shortened: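 HeLa cells stably expressing Vif and A3G-eYFP, 700 cells/well, incubated overnight at 37 deg C, then exposed to compound overnight at 37 deg C. Inhibition of Vif-mediated degradation read as increased yellow fluorescence (Ex 488/Em 500-530) by laser-scanning cytometry.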

Sequence of phosphoglycerate mutase (Leishmania major) (Q4Q090 1-553): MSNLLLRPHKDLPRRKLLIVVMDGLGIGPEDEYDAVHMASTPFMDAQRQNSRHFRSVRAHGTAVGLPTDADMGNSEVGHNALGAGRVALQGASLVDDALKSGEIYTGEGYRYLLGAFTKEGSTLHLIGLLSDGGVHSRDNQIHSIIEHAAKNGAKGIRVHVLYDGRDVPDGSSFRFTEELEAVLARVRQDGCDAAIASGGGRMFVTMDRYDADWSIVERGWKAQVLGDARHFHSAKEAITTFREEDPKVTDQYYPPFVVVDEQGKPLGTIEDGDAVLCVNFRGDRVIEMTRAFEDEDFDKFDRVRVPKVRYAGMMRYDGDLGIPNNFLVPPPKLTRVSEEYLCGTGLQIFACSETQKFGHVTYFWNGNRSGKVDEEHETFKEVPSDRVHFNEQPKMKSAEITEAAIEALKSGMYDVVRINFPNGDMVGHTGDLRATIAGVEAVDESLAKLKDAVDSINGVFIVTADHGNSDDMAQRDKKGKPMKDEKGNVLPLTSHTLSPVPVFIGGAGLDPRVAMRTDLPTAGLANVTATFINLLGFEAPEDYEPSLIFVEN
Sequence of Ubiquitin carboxyl-terminal hydrolase 1 (Homo sapiens) (O94782 whole entry, looked up): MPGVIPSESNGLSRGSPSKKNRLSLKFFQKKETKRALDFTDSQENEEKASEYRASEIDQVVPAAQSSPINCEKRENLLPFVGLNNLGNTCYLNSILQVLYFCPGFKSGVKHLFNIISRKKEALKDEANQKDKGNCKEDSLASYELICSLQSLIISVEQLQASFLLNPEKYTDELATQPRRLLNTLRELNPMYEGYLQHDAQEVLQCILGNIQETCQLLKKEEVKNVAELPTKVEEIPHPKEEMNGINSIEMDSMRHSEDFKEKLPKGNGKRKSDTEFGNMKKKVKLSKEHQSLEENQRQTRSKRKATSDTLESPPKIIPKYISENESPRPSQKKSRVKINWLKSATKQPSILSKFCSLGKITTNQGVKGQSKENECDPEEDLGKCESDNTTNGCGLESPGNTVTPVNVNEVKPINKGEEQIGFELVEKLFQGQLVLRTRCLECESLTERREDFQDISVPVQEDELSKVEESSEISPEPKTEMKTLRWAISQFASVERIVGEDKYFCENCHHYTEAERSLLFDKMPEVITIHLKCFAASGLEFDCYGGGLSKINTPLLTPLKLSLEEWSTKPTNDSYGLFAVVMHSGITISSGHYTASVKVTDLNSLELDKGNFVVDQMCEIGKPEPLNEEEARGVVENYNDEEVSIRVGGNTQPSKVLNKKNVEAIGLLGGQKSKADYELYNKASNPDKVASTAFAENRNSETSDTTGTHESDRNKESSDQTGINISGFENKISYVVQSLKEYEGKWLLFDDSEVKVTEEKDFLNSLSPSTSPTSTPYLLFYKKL
Sequence of DNA dC->dU-editing enzyme APOBEC-3G (Homo sapiens) (Q9HC16 whole entry, looked up): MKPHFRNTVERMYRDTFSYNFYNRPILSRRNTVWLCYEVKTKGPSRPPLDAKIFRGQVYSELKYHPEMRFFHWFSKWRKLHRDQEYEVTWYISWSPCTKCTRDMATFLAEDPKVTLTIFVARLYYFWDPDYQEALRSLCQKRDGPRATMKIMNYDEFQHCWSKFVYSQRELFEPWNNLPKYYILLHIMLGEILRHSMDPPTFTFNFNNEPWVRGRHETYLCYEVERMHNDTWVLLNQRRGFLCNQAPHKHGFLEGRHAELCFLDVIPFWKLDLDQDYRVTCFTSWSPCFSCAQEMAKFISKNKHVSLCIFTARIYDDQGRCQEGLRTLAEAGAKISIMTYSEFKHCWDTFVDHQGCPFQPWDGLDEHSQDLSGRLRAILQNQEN
Sequence of Phosphoglycerate kinase, glycosomal (Trypanosoma brucei brucei) (P07378 whole entry, looked up): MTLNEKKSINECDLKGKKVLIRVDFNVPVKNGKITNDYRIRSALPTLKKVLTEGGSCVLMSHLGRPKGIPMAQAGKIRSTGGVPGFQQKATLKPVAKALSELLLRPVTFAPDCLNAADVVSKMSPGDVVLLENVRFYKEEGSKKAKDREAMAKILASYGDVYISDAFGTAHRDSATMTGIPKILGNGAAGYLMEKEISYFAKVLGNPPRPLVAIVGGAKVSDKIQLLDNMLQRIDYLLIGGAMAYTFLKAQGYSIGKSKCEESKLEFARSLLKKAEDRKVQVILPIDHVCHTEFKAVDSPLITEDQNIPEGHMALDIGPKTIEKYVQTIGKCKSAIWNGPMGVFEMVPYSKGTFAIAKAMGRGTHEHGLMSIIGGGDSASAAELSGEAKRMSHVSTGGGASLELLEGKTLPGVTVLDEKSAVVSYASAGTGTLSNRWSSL

| SMILES | outcome [1] | outcome [2] | Potency [3] | Potency [4] | outcome [5] | outcome [6] |
| --- | --- | --- | --- | --- | --- | --- |
| OC(CCN1CCCCC1)(c1ccccc1)C1CC2C=CC1C2 (stereo unspecified) | inactive | inactive | inactive | – | – | – |
| CC(C[N+](C)(C)C)OC(N)=O (stereo unspecified) | inactive | inactive | inactive | inactive | inactive | – |
| NCCCC(N)(C(=O)O)C(F)F (stereo unspecified) | inactive | inactive | inactive | inactive | inactive | – |
| Cc1oncc1C(=O)Nc1ccc(C(F)(F)F)cc1 | inactive | inactive | inactive | inactive | inactive | – |
| CCn1cc(C(=O)O)c(=O)c2cc(F)c(N3CCNC(C)C3)c(F)c21 (stereo unspecified) | inactive | inactive | inactive | inactive | inactive | – |
| N[C@@H]1CONC1=O | inactive | inactive | inactive | inactive | inactive | – |
| O=c1n(CCCN2CCN(c3cccc(Cl)c3)CC2)nc2ccccn12 | inactive | inactive | inactive | inactive | inactive | – |
| O=C(Nc1nc2ccccc2n1CCN1CCOCC1)c1cccc([N+](=O)[O-])c1 | inactive | inactive | inactive | inactive | inactive | – |
| c1ccc([C@H]2CN3CCSC3=N2)cc1 | inactive | inactive | inactive | inactive | inactive | – |
| CN1CCN(CCCN2c3ccccc3Sc3ccc(C(F)(F)F)cc32)CC1 | inactive | inactive | 50.1 µM (active) | 28.2 µM (active) | – | – |
| CC(C)(C)NCC(O)c1ccc(O)c(CO)c1 (stereo unspecified) | inactive | inactive | inactive | inactive | inactive | – |
| CC(C)NCC(O)COc1ccc(COCCOC(C)C)cc1 (stereo unspecified) | inactive | inactive | inactive | inactive | inactive | – |
| CNC[C@H](O)c1cccc(O)c1 | inactive | inactive | inactive | inactive | inactive | – |
| Cc1[nH]c(=O)c(C#N)cc1-c1ccncc1 | inactive | inactive | inactive | inactive | inactive | inactive |
| CCC(C)N(C)C(=O)c1cc2ccccc2c(-c2ccccc2Cl)n1 (stereo unspecified) | inactive | inactive | inactive | inactive | inactive | – |
| O=C1CCc2cc(OCCCCc3nnnn3C3CCCCC3)ccc2N1 | inactive | inactive | inactive | inactive | inactive | inactive |
| NNCCc1ccccc1 | inactive | inactive | inactive | inactive | inactive | – |
| O=C1CCC(N2C(=O)c3ccccc3C2=O)C(=O)N1 (stereo unspecified) | inactive | inactive | inactive | inactive | inactive | – |
| Clc1cccc(Cl)c1NC1=NCCN1 | inactive | inactive | inactive | inactive | inactive | inactive |
| N=c1nc(N2CCCCC2)cc(N)n1O | inactive | inactive | inactive | inactive | inactive | inactive |
| CCCCNc1cc(C(=O)O)cc(S(N)(=O)=O)c1Oc1ccccc1 | inactive | inactive | inactive | inactive | inactive | – |
| Cc1ccc(N(CC2=NCCN2)c2cccc(O)c2)cc1 | inactive | inactive | inactive | – | – | – |
| Cc1cn[nH]c1 | inactive | inactive | inactive | inactive | inactive | – |
| Nc1ccc(S(=O)(=O)Nc2ccnn2-c2ccccc2)cc1 | inactive | inactive | inactive | inactive | inactive | – |
| Cc1[nH]c(=O)c(C#N)cc1-c1ccc2nccn2c1 | inactive | inactive | inactive | – | – | – |
| Nc1nc2ccc(OC(F)(F)F)cc2s1 | inactive | inactive | inactive | inactive | inactive | inactive |
| Oc1ccc(C2CNCCc3c2cc(O)c(O)c3Cl)cc1 (stereo unspecified) | inactive | inactive | inactive | inactive | inactive | – |
| CCN(CC)CCCC(C)Nc1ccnc2cc(Cl)ccc12 (stereo unspecified) | inactive | inactive | inactive | – | – | – |
